# Experimental data taken from PubChem BioAssay (NCATS).
# Activity calls are given as the source filed them. The call rests on the fitted dose curve; in most records, active means well fitted activation curve with a large enough effect; inconclusive means small, poorly fitted or top-dose-only effect, or effect the other way; inactive means flat fitted curve, though single readings scatter.
# Assay: Cellular Toxicity (caspase-3) Renal Proximal Tubule (AID 667);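 further: cells exposed to compound for 16 hours at 37 °C before detection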
# Settings: renal proximal tubule cells, primary cells freshly taken from rat, solvent-only wells 0%, staurosporine 100%; series mostly up to 91.7 µM; caspase-3 activation: at the top concentration
# Excerpt: NIH Chemical Genomics Center [NCGC]
# NIH Molecular Libraries Screening Centers Network [MLSCN]
# National Institutes of Environmental Health Sciences [NIEHS]
# National Toxicology Program [NTP]
# We have developed a 1536-well cell-based assay for quantitative high throughput screening (qHTS) against a number of cell lines to determine in vitro caspase 3/7 activity of small molecules. This particular assay uses the primary kidney proximal tubule cells freshly isolated from rat.
# NCGC Assay Protocol Summary:
# The Caspase-Glo 3/7 assay (Promega) is a homogeneous method to measure caspase-3 and caspase-7 activities in cultured cells. The quantitation of caspase 3/7 activity is based on the cleavage of a peptide-aminoluciferin substrate. After caspase cleaves the substrate the free aminoluciferin is liberated and serves as the substrate of luciferase, which generates the light. The luminescent signal is proportional to the amount of caspase 3/7 activity present.
# Using the Caspase-Glo 3/7 assay, the amount of caspase 3/7 activity was measured in the rat kidney proximal tubule cells with complete culture medium following compound treatment for 16 hours. The assay was performed in opaque white 1536-well plates. In the screen, staurosporine and doxorubicin were used as positive controls. Library compounds were measured for their ability to cause the activation of caspase 3/7 in the cell line, as reflected by an increase in luminescence signal, in a concentration-dependent manner. Data were normalized to the controls for basal activity (DMSO only) and 100% stimulation (10 uM staurosporine). AC50 values were determined from concentration-response data modeled with the standard Hill equation.
# qHTS protocol for caspase 3/7 assay in rat kidney proximal tubule cells
# [Step] [Parameter] [Value] [Description]
# 1. Reagent; 5 uL; 1000 rat kidney proximal tubule cells/well
# 2. Time; 5 hr; 37 °C incubation
# 4. Controls; 23 nL; doxorubicin 7 pM to 100 uM & staurosporine 1.4 pM to 20 uM
# 5. Time; 16 hr; 37 °C incubation
# 6. Reagent; 5 uL; Caspase-Glo 3/7 reagent
# 7. Time; 1 hr; Room Temperature
# 8. Detection; Luminescence; Viewlux plate reader
# Keywords: caspase 3/7, apoptosis, rat kidney proximal tubule cells, luminescence, NTPHTS, NTPHTS_NCGC, NIEHS, EPA, DSSTox, MLSMR, MLSCN, NIH Roadmap, qHTS, NCGC
Compound,caspase-3 activation,outcome
Nc1cccc2c(N)cccc12,-1.12% (inactive),–
Brc1ccccc1-c1ccccc1,7.04% (inactive),–
COc1cc(C=O)ccc1O,-1.74% (inactive),–
CC(C)C(C)(C)C(C)(C)C(C)(C)S,0.94% (inactive),–
Cc1ccc(O)cc1,2.98% (inactive),–
CC(C)(C)c1ccc(O)c(O)c1,-13.5% (inactive),–
Oc1ccccc1,1.59% (inactive),–
Cc1cc(C(C)(C)C)c(O)c(C(C)(C)C)c1,1.46% (inactive),–
O=C(c1ccccc1)c1ccccc1,13.9% (inactive),–
Nc1c2ccccc2nc2ccccc12,17.5% (inactive),–
O=C(NO)c1ccccc1,-4.67% (inactive),–
OCc1c[nH]c2ccccc12,0.999% (inactive),–
CCCC(=O)c1cc(O)c(O)cc1O,-5.58% (inactive),–
c1ccc2occc2c1,3.95% (inactive),–
CCCCC(CC)COC(=O)c1ccccc1C(=O)O (centres undefined),-3.8% (inactive),–
C1=CC2C3C=CC(C3)C2C1 (centres undefined),-4.56% (inactive),–
CCCCCCCCCCCCCCCC[n+]1ccccc1,13.5% (inactive),–
CC(=O)OC/C=C(C)/C=C/C=C(C)/C=C/C1=C(C)CCCC1(C)C,-6.14% (inactive),–
CC(C)(c1ccc(O)cc1)c1ccc(O)cc1,–,inactive
